The results in this text go back to PubChem BioAssay AID651815 (National Center for Advancing Translational Sciences (NCATS), 2012).

In all, about 2,100 compounds went through this assay and about 1,100 (52%) were called active. Inconclusive results (about 29%) are left out. So high a share suggests a set chosen from earlier hits. This is one part of the list. Values without a mark were called inactive. Calls follow the shape of the dose curve; as a rule, active = well fitted inhibition curve with a large enough effect; inconclusive = small, poorly fitted or top-dose-only effect; inactive = no such curve, though single readings can be large or run the other way.
% is scaled to controls: 0 for no effect and ±100 for the full control effect; potency is read from the fitted curve at half-maximal effect.

Sequence of DNA dC->dU-editing enzyme APOBEC-3F (Homo sapiens) (Q8IUX4 whole entry, looked up): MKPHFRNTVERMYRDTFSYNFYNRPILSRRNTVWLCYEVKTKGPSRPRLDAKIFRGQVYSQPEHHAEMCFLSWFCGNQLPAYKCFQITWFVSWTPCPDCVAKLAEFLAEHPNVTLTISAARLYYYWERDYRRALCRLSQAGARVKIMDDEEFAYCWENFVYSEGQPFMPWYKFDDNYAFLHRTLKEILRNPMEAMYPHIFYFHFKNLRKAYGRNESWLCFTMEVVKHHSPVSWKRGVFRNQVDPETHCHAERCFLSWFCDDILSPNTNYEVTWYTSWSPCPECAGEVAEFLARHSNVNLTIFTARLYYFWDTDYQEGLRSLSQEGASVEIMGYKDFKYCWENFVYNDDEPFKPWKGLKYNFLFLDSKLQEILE

In this assay the target is DNA dC->dU-editing enzyme APOBEC-3F (Homo sapiens) (UniProt Q8IUX4). In words: qHTS for inhibitors of Vif-A3F interactions: Cherry picks counterscreen. Also: nearly all actives have a fitted effect of over 65% in size. The following applies: HeLa A3F-eYFP/Vif cells, eYFP fluorescence, 24 h; series mostly up to 46.1 µM; activity, negative = inhibitor: at the top concentration. In short, it runs like this:
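HeLa cells stably expressing A3F-eYFP and Vif, cultured overnight, then treated 24 h at 37 degrees C with compounds at several concentrations; yellow fluorescence (488 nm Ex/500-530 nm Em) imaged on Acumen; MG132 positive control.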
`CCC(=O)NC(c1ccc(OC)cc1)c1c(O)ccc2ccccc12` (stereo not drawn): the Potency was 6.27 µM (active).

For `O=C(c1ccccn1)C1CCCN(Cc2cn[nH]c2-c2cc3ccccc3o2)C1` (stereo not drawn), the “activity, negative = inhibitor” value is 5.43% [at 36.9 µM].

In the case of `CCCCN1C(=O)/C(=C/C=C2\Oc3ccccc3N2CC)SC1=S`, the “activity, negative = inhibitor” value was -0.0599% [at 36.9 µM].

As for `COc1cc(C=C2C(=O)c3ccccc3C2=O)cc(OC)c1OC`, the “activity, negative = inhibitor” value is -9.75%.

As for `CCNc1cc(N2CCN(C3CCCCC3)CC2)c2noc3c2c1C(=O)c1ccccc1-3`, the Potency was 13 µM (active).

On to `CCOC(=O)c1cc2n(c1/N=C/N(C)C)-c1ccccc1C2=O`, for which the Potency is 18.4 µM (active).

`CCOC(=O)C1C(=O)C=C(/C=C/c2ccc(N(C)C)cc2)CC1c1ccccc1` (stereo not drawn): the Potency was 16.4 µM (active).

With `Cc1[nH]c2ccccc2c1/C=C/C(=O)c1ccccc1`, the Potency was 23.1 µM (active).

On to `COc1cc2c3nnc(-c4ccc(F)cc4)c-3cn(Cc3ccccc3F)c2cc1OC`, for which the Potency was 16.4 µM (active).

For the compound `CCc1sc(-c2cc3ccc(O)cc3oc2=O)nc1-c1ccc(C)cc1`, the “activity, negative = inhibitor” value is 37.3%.

In the case of `COC(=O)Cn1c(C)c(/C=C/c2cc[n+](C)cc2)c2ccccc21`, the Potency is 9.2 µM (active).

As for `NC(=S)N/N=C/c1cccc(O)c1O`, the “activity, negative = inhibitor” value is -9.52%.

As for `Cc1cc(NC(=O)CSc2nc(-c3cccs3)nc3ccccc23)no1`, the Potency was 0.994 µM (active).

As to `CCc1cccc2cc3c(N)c(C(=O)Nc4ccc(S(=O)(=O)N5CCCC5)cc4)sc3nc12`, the Potency was 6.27 µM (active).

`Cc1ccccc1NC(=O)c1ccc2c(c1)c(C)c(C)n2Cc1ccccc1`: the Potency was 6.51 µM (active).

Consider `Cc1nnc(N2C(=O)c3cccc4c([N+](=O)[O-])ccc(c34)C2=O)s1`, for which the Potency is 20.6 µM (active).

In the case of `CC12CC3CC(C)(C1)CC(C(=O)NC(=S)N1CCOCC1)(C3)C2`, the “activity, negative = inhibitor” value was -2.22% [at 36.9 µM].

As for `O=S(=O)(Nc1nc2ccccc2nc1Nc1cccc(S(=O)(=O)N2CCCCC2)c1)c1ccccc1`, the Potency was 18.4 µM (active).

With `CCOc1ccc(C(=O)COC(=O)Cc2n[nH]c(=O)c3ccccc23)cc1`, the Potency is 4.44 µM (active).

Turning to `CCS(=O)(=O)c1nn2c(N)c(/C=C3/C=CC(=O)C(OC)=C3)c(=O)nc2s1`, the “activity, negative = inhibitor” value was 47.2%.

For the compound `COc1ccc(NC(=O)C2Cc3c(-c4cccc(C(C)=O)c4)ccnc3O2)cc1` (stereo not drawn), the Potency was 3.53 µM (active).

Regarding `CC(C)n1cc(NC(=O)c2cc(-c3ccccc3)on2)cn1`, the Potency was 3.53 µM (active).

As for `O=[N+]([O-])c1cc(Cl)c2cccnc2c1O`, the “activity, negative = inhibitor” value was 4.37%.

As for `Cc1ccc(CSc2nc(-c3ccc(C(C)(C)C)cc3)nc3cc(=O)[nH]n23)cc1`, the “activity, negative = inhibitor” value was -3.11%.

For the compound `COCCCN(C(C)=O)c1nc(-c2ccc(OC)cc2)cs1`, the Potency was 17.7 µM (active).

For the compound `CCn1c(SCC(=O)N/N=C/c2ccc(C)s2)nc2ccccc21`, the Potency was 4.98 µM (active).

For `C=C(C(=O)c1ccccc1)C(C)C(=C)C(=O)c1ccccc1`, the Potency was 3.53 µM (active).

Regarding `Cc1cc(C)cc(Oc2nc(C(F)(F)F)nc3ccccc23)c1`, the Potency was 11.2 µM (active).

`Cc1ccc(S(=O)(=O)Nc2cc(Cl)c(O)c3ncccc23)cc1`: the “activity, negative = inhibitor” value is -18.6% [at 36.9 µM].

Turning to `CCCN1C=CC(=CC=C(C#N)C#N)C=C1`, the Potency is 17.7 µM (active).

Consider `C(=Cc1c[nH]c2ccccc12)c1ccc2ccccc2n1`, for which the Potency was 18.4 µM (active).

With `COc1ccc(-n2c(O)c(/C=N/NS(=O)(=O)c3ccc(C)c([N+](=O)[O-])c3)c3ccccc3c2=O)cc1OC`, the Potency was 6.51 µM (active).

Consider `COc1cc(/C=N\Nc2ccc([N+](=O)[O-])cc2)ccc1OCC(=O)Nc1ccc(C)c(C)c1`, for which the Potency was 0.651 µM (active).

Take `CCOC(=O)/C(C#N)=C\C=C1C=CN(C)C=C1`: the “activity, negative = inhibitor” value is 23.1%.

As for `COCCN1C(=O)/C(=C/c2ccc(N3CCCC3)cc2)SC1=S`, the Potency was 5.17 µM (active).

Take `COc1ccc(C(=O)Nc2cc(C(C)=O)c(/C=C/N(C)C)oc2=O)cc1`: the Potency was 12.5 µM (active).

Regarding `Cc1ccc(-c2cn3nc(-c4ccccc4)c(-c4ccccc4)nc3n2)cc1`, the Potency is 18.4 µM (active).

For the compound `O=C1CC(c2ccccc2F)c2cc3c(cc2N1)CCC3` (stereo not drawn), the Potency was 2.5 µM (active).

For `COC(=O)/C(=C\Nc1ccc(Cl)cc1Cl)NC(=O)c1ccc(OC)cc1`, the Potency is 3.96 µM (active).

Turning to `CC(C)(C)c1ccc(C(=O)C[n+]2cccc3cc(Cl)ccc32)cc1`, the Potency was 18.4 µM (active).

As for `O=C(O)c1ccccc1N/N=C/c1c(Sc2nnnn2-c2ccccc2)nc2ccccn2c1=O`, the “activity, negative = inhibitor” value was 31.2% [at 36.9 µM].

With `CCCn1nnc(NC(=S)NC(=O)c2ccccc2OC)n1`, the “activity, negative = inhibitor” value is 1.76%.

`COc1ccccc1/C=N/NC(=O)c1cc2c(OC)c(OC)ccc2[nH]1`: the Potency was 9.94 µM (active).

For `Cc1ccc(NC2=C(Cl)C(=O)N(C3CCCCC3)C2=O)cc1`, the “activity, negative = inhibitor” value is -2.36%.

As to `CCOC(=O)N1CCC(Nc2nc3ccccc3nc2NS(=O)(=O)c2ccc(Cl)cc2)CC1`, the Potency was 23.1 µM (active).

In the case of `CCOc1cc(/C=C2\N=C(SC(C)C(N)=O)N(c3ccc(OC(F)F)cc3)C2=O)ccc1O` (stereo not drawn), the Potency is 4.44 µM (active).

For the compound `CCOc1ccc(N(C)c2ccc(/C=C3/SC(=S)NC3=O)cc2)cc1`, the Potency is 15.8 µM (active).

As for `CC(=O)c1cccc(NC(=S)N2c3ccccc3CC2C)c1` (stereo not drawn), the “activity, negative = inhibitor” value was 3.12% [at 36.9 µM].
